In all, about 5,500 compounds went through this assay and about 2,000 (36%) were called active. Not shown: some 18% with an inconclusive outcome. No stated cut-off is given here; in the data, active means normalized growth mostly below about 0.91 (no sharp cut-off); inconclusive means no clear call, values can overlap the other calls; inactive means mostly above about 0.92. The list shows a part of the results.
Experiment: chemical genetic growth profiling, strain panel (AID 1159580);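 further: tested at 20 µM; growth read once vehicle control cultures reached saturation at 30 °C; 1 = growth at the plate median or of vehicle wells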
Settings: S. cerevisiae deletion strains, growth OD

Measured: normalized growth

CC(=O)[C@@]12O[C@](C)(c3ccccc3)O[C@@H]1CC1C3CCC4=CC(=O)CC[C@]4(C)C3CC[C@@]12C (stereo partly drawn)
inactive: locus YHR030C, strain SLT2, stronger effect = lower value 1.06 | locus YHR079C, strain IRE1, stronger effect = lower value 1.03 | locus YJL095W, strain BCK1, stronger effect = lower value 0.901 | locus YJR066W, strain TOR1, stronger effect = lower value 1.01 | locus YLR113W, strain HOG1, stronger effect = lower value 0.897 | locus YNL183C, strain NPR1, stronger effect = lower value 0.987 | locus YOR231W, strain MKK1, stronger effect = lower value 1 | locus YPL256C, strain CLN2, stronger effect = lower value 1.02

From PubChem BioAssay AID1159580 (chemical genetic matrix, 2015)
